Results on 58 compounds are retold here after PubChem BioAssay AID602420 (Johns Hopkins Ion Channel Center, 2012).

In all, about 2,300 compounds went through this assay and about 430 (19%) were called active.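 How the source made its calls: active means remaining agonist calcium response no higher than 100% minus 3 SD of agonist-only control wells, with starting fluorescence near control levels; inactive means the rest.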 The list is a sample of the results.

The test deals with Mas-related G-protein coupled receptor member X1 (Homo sapiens) (UniProt Q96LB2). The test is described as follows: blockers of BAM8-22 MrgX1 calcium response – HEK293 cells, Fluo-4 calcium flux, confirmation (AID 602420). The note with it: MrgX1-HEK293, BAM8-22 calcium flux, at 10 µM; active compounds read low.
Sequence of Mas-related G-protein coupled receptor member X1 (Homo sapiens) (Q96LB2 whole entry, looked up): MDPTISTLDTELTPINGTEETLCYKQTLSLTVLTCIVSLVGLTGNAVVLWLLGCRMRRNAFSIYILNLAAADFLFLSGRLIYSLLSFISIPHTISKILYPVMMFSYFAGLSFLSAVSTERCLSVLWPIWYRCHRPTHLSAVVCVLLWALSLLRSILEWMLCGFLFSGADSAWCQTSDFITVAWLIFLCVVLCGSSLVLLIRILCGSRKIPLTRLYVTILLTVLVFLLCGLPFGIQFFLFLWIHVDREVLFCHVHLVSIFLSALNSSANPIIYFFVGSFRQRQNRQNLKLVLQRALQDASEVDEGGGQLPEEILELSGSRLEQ
`CCCCCCCCCCOC(=O)Cn1c(COc2ccc(C)cc2)[n+](C)c2ccccc21`: the remaining BAM8-22 calcium response % of control (active compounds read low) result was “inactive”. To `CCCCOC(=O)CNc1nnc(SCC(=O)OCC)[nH]c1=O` belongs 70.5% (active); to `CCN(CC)CC(=O)Nc1nn(-c2ccccc2)nc1C(N)=O`, “inactive”; to `O=S(=O)(c1ccc2ccccc2c1)N1CCN(S(=O)(=O)N2CCOCC2)CC1`, “inactive”. To `COCC(C)NC(=O)c1ccc(Cl)c(Cl)c1` (stereo not drawn) belongs “inactive”; to `CCOC(=O)Nc1ccc2c(c1)N(C(=O)CCN1CCN(CCO)CC1)c1ccccc1CC2`, “inactive”; to `Cc1ccc(Nc2nc(-c3ccc(O)cc3O)cs2)nc1`, 82.3% (active). The same measure for `CCOc1cc(-c2conc2N)cc(OCC)c1OCC`: “inactive”; for `O=C1CCCN1CCCNC(=S)Nc1ccc(F)c(Cl)c1`: 67.5% (active).

Regarding `CCOc1ccc(C(=O)NC2CCN(S(=O)(=O)CC)CC2)cc1`, the remaining BAM8-22 calcium response % of control (active compounds read low) entry is “inactive”. Turning to `CC(=O)N(C)c1ccc(NC(=O)C(F)(F)F)cc1`, the remaining BAM8-22 calcium response % of control (active compounds read low) entry is “inactive”. To `CN(c1cccc(NC(=O)Nc2ccc(Cl)cc2)c1)S(C)(=O)=O` belongs 44.9% (active). The same measure for `Cc1cc(=O)oc2cc(NC(=O)C3CC(=O)N(Cc4ccccc4)C3)ccc12` (stereo not drawn): “inactive”; for `CCN(C(=O)CSc1nnc2ccccn12)C1CCS(=O)(=O)C1` (stereo not drawn): “inactive”. To `COc1cccc(CCNC(=O)COc2cccc3c2OC(C)(C)C3)c1` belongs “inactive”. Turning to `N#CC1=C(N)Oc2c(sc3ccccc23)C1c1ccco1` (stereo not drawn), the remaining BAM8-22 calcium response % of control (active compounds read low) result is “inactive”. To `CCOC(=O)c1c(NC(=O)CSc2cn(CC)c3ccccc23)sc2c1CCC2` belongs 85% (active); to `Cc1nccn1CCC1CCCCN1C(=O)CCc1nnc(-c2ccsc2)o1` (stereo not drawn), “inactive”. To `O=C(Cn1c(-c2cncs2)nc2ccccc21)NC1CCCC1` belongs “inactive”.

Regarding `COCc1nnc(NC(=O)c2ccc3c(c2)OCO3)s1`, the remaining BAM8-22 calcium response % of control (active compounds read low) result is “inactive”. For the compound `Cc1cc(C)cc(NC(=S)NCCc2c[nH]c3ccccc23)c1`, the remaining BAM8-22 calcium response % of control (active compounds read low) entry was “inactive”. To `O=C(Nc1ccccc1Cl)N1CCN(c2ccc3nncn3n2)CC1` belongs “inactive”; to `CCN(CC)c1ccc(C2C3CCCCC3(O)CCN2CC(=O)Nc2ccccc2)cc1` (stereo not drawn), “inactive”; to `CCOc1ccc(NC(=O)CCNC(=O)c2ccc(Br)cc2)cc1`, “inactive”. `Cc1ccc(CS(=O)(=O)c2ncc(Cl)c(C(=O)Nc3nnc(C)s3)n2)cc1`: the remaining BAM8-22 calcium response % of control (active compounds read low) is 81.2% (active).

As to `CC1CCN(S(=O)(=O)c2nnc(NC(=O)COc3ccccc3F)s2)CC1`, the remaining BAM8-22 calcium response % of control (active compounds read low) result was “inactive”. As for `C=CCOc1cccc(C2C(C(=O)c3ccc(C)o3)=C(O)C(=O)N2c2nnc(C)s2)c1` (stereo not drawn), the remaining BAM8-22 calcium response % of control (active compounds read low) is 63.9% (active). The same measure for `COCCCNC(=O)C1CCN(c2ccc(N3CCOCC3)nn2)CC1`: “inactive”; for `Cc1nn(-c2ccccc2)c(C)c1NC(=O)COc1ccc(Cl)cc1Cl`: “inactive”; for `Cc1nn(-c2ccccc2)c2c1C(c1ccc(F)cc1)C(C#N)=C(N)O2` (stereo not drawn): “inactive”. As for `COc1cc(CCC(=O)Nc2ccncc2Cl)cc(OC)c1OC`, the remaining BAM8-22 calcium response % of control (active compounds read low) entry was “inactive”. Consider `CN(CC(=O)Nc1ccccc1Cl)C(=O)COc1cccc2c1OC(C)(C)C2`, for which the remaining BAM8-22 calcium response % of control (active compounds read low) result is “inactive”.

For `Cc1ccc2nc(-c3ccc(NC(=O)c4cccnc4)cc3)oc2c1`, the remaining BAM8-22 calcium response % of control (active compounds read low) was 67.5% (active).

As to `CCc1nnc(NC(=O)CSc2nc3c(c(=O)n2-c2ccccc2OC)SCC3)s1`, the remaining BAM8-22 calcium response % of control (active compounds read low) entry is “inactive”. As for `CCc1cc(=O)oc2cc(C)cc(OCC(=O)N3CCC[C@@H]3C(=O)O)c12`, the remaining BAM8-22 calcium response % of control (active compounds read low) result is “inactive”. To `Cc1cccn2c(=O)c(/C=C3\SC(=S)N(CC(C)C)C3=O)c(NCCCOC(C)C)nc12` belongs 63.8% (active). To `CC(C)OCCCNc1ncnc2c1[nH]c1ccc(F)cc12` belongs “inactive”; to `CC(=O)N(C1=C(Cl)C(=O)c2ccccc2C1=O)c1ccc(C(=O)O)cc1`, “inactive”; to `CCCCC(=O)Nc1ccc2c(c1)C(=O)NC2=O`, “inactive”. Regarding `FC(F)(F)c1cc(-c2cccs2)nc(NCc2ccco2)n1`, the remaining BAM8-22 calcium response % of control (active compounds read low) result is “inactive”. To `O=C(CSc1c2c(nc3ccc(Cl)cc13)CCCC2)NCc1ccco1` belongs “inactive”.

On to `CCS(=O)(=O)c1ccc2c(c1)N(S(=O)(=O)c1ccccc1)CC(C(=O)O)O2` (stereo not drawn), for which the remaining BAM8-22 calcium response % of control (active compounds read low) entry is “inactive”. The same measure for `COc1cc2c(cc1O)C(SC)=NC(C)(C)C2`: 85.2% (active); for `CCc1ccc2nc3sc(C(=O)Nc4nnc(CC)s4)c(N)c3cc2c1`: “inactive”. As to `CC(=O)Nc1ccc(OC(=O)COc2ccc(Br)cc2)cc1`, the remaining BAM8-22 calcium response % of control (active compounds read low) result is “inactive”. Consider `CCCCCCCCCCOC(=O)Cn1c(COc2cccc(OC)c2)[n+](C)c2ccccc21`, for which the remaining BAM8-22 calcium response % of control (active compounds read low) was 53.5% (active). To `Cc1ccc(-c2nn(C(C)(C)C)c3ncnc(N)c23)cc1` belongs “inactive”; to `CCOC(=O)CNC(=O)CSc1nc2cccnc2n1CC`, “inactive”; to `CCOC(=O)C1=C(O)/C(=C/c2cc(C)n(-c3ccccc3)c2C)N=C1C`, “inactive”.

As for `O=C(COC(=O)C1CCN(S(=O)(=O)c2ccc3c(c2)OCCO3)CC1)Nc1ccccc1OC(F)F`, the remaining BAM8-22 calcium response % of control (active compounds read low) entry was “inactive”. To `C=CCNC(=O)c1cc(-c2ccccc2O)on1` belongs 84.3% (active); to `COc1ccc(-n2c(SCC(=O)NCc3ccco3)nnc2-c2c[nH]c3ccccc23)cc1`, “inactive”. On to `O=C(Nc1ccc(Cl)cc1)Nc1ccc(Oc2cccnc2)nc1`, for which the remaining BAM8-22 calcium response % of control (active compounds read low) is 80.3% (active).

For the compound `Cc1cccc(NC(=O)COc2ccccc2C)n1`, the remaining BAM8-22 calcium response % of control (active compounds read low) entry is “inactive”. On to `CC(Oc1ccc(F)cc1)C(=O)Nc1ccccc1C(=O)NC1CC1` (stereo not drawn), for which the remaining BAM8-22 calcium response % of control (active compounds read low) entry is “inactive”. Consider `COc1ccc(S(=O)(=O)N2CCOCC2)c(C)c1C`, for which the remaining BAM8-22 calcium response % of control (active compounds read low) entry was “inactive”. The same measure for `Cc1ccc2nc(-c3ccc(NC(=O)CN(C)S(=O)(=O)c4ccccc4)cc3)sc2c1`: “inactive”; for `CCOC(=O)C1=C(O)CSC1=Nc1cccc(Cl)c1`: “inactive”.
